Results filed as inconclusive are left out. Activity calls are given as the source filed them.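 Rule for the calls, unless noted: active = RAM network inhibition above 8.4% in each of two replicates, 3 SD over the compound average; inconclusive = above 8.4% inhibition in only one replicate; inactive = 8.4% inhibition or less in each replicate.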

The nature of experiment [1]: OD615 S. cerevisiae growth inhibition, permissive medium, pilot counter-assay, permissive growth control for S. cerevisiae lifespan shortening project (AID 705;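 active = growth inhibition above 25% in both replicates, a cutoff set 3 SD above the mean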). The note with it: OD615, 24 h, at 10 µM, stronger effect = higher value.
Experiment [2] can be described thus: Restrictive medium S. cerevisiae growth inhibition, OD615, pilot screen of yeast lifespan reduction project, restrictive growth control (AID 706;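 active = growth inhibition above a set limit, 3 SD over mean compound inhibition, in both replicates, cut at about 43% in these data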;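 note: modified DeaD lifespan yeast strain shifted to restrictive glucose medium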). The note with it: OD615, 48 h, at 10 µM, stronger effect = higher value.
Experiment [3] in a line: viability gain of MRP-1-high H69AR cells under doxorubicin, pilot screen, MRP-1 activator project, CellTiter-Glo, duplicate (AID 807;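 active = viability increase at or above a cutoff of the median across tested compounds plus 3 SD, cut at about 8.5% in these data, passing the limit was not always enough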;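 note: compound pretreatment 18-22 h then 72 h combined with doxorubicin; 0% = doxorubicin alone and 100% = vehicle without doxorubicin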). To be noted: H69AR viability with doxorubicin, CellTiter-Glo luminescence; at 10 µM; stronger effect = higher value.
The nature of experiment [4]: growth suppression of beta-catenin knockout HCT116, pilot screen, human colon tumor cells (AID 823;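 active = cell viability at or below a set limit in both duplicate runs, the limit being the all-compound median minus 4 SD, cut at about 23% in these data, passing the limit was not always enough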;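 note: 0% = wells killed by 20 µM Hyamine and 100% = untreated DMSO cell wells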). The note with it: CellTiter-Glo, 60 h, at 10 µM, stronger effect = lower value. Background: In ATP-based viability assays light output follows the ATP content of the culture.
Experiment [5] is described as follows: growth suppression of PTEN-deleted HCT116, pilot screen, cell-based, HCT116 clonal line, CellTiter-Glo (AID 824;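 active = viability at or below 27.92% in each of two runs, the all-compound median minus 4 SD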;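 note: 0% = 20 µM Hyamine control and 100% = vehicle cell control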). To be noted: 60 h, at 10 µM, stronger effect = lower value.
Experiment [6] can be described thus: inhibitors of the yeast RAM network, pilot screen, dse1pr::URA3 reporter, 5-FOA selection (AID 869;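 active = inhibition over a set limit, the all-compound mean plus 3 SD, in both replicate runs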;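 note: 0% = DMSO wells with no growth and 100% = 10 µM 1-NA-PP1 with full growth; RAM network block rescues cells from 5-FOA so hits raise OD615 growth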). To be noted: S. cerevisiae dse1pr::URA3 5-FOA growth, OD615, 2 d, at 10 µM, stronger effect = higher value.
A short description of experiment [7]: RAM signaling pathway blockade in yeast – S. cerevisiae, Pdr1DBD-CYC8 efflux-inhibited sensitized strain, primary screen (AID 1298).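 Note: 0% = DMSO untreated cells without growth and 100% = 10 µM 1-NA-PP1 full growth; higher means more yeast growth rescued from 5-FOA killing.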 To be noted: S. cerevisiae cbk1-as DSE1-URA3 strain, 5-FOA growth OD615, 2 d; at 50 µM; stronger effect = higher value.
Experiment [8] deals with Pantothenate synthetase (Mycobacterium tuberculosis (strain ATCC 25618 / H37Rv)) (UniProt P9WIL5). Nature of the experiment: Recombinant Mtb pantothenate synthetase (PanC) inhibitors, coupled enzyme, confirmatory (AID 375; call rule not given here;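 note: 0% = full reaction with vehicle and 100% = no enzyme background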). The note with it: coupled enzyme assay; at 10 µM, stronger effect = higher value.
Chain of Pantothenate synthetase (Mycobacterium tuberculosis (strain ATCC 25618 / H37Rv)) (P9WIL5 whole entry, looked up): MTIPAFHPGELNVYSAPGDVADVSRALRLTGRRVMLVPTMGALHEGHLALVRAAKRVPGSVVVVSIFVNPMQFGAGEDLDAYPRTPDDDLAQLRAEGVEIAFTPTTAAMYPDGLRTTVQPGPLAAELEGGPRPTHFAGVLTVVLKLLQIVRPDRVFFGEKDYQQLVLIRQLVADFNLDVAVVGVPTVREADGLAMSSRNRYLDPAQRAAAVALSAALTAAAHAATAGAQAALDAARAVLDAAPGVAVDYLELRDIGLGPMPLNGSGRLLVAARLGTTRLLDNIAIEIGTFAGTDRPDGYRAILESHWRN
Experiment [9] is described as follows: reducers of endogenous Her2 protein level, primary screen, SKBR3 breast tumor cells, AlphaScreen, ATP viability (AID 461;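 active = Her2 level under about 52% in both replicate screens, with viability over 70% of control, limit read from the data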;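 for Her2 level: lower value means less Her2 protein in the cells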;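 for viability: percent of carrier control wells set as 100% viability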). To be noted: 18-24 h, measured here: SKBR3 viability, ATP luminescence, at 10 µM. On the technique in general: In Alpha technology, singlet oxygen from a donor bead excites a nearby acceptor bead.
Experiment [10] addresses Receptor tyrosine-protein kinase erbB-2 (Homo sapiens) (UniProt P04626). Described as above. To be noted: 18-24 h, at 10 µM, stronger effect = lower value.
Experiment [11] in a line: SK-BR-3 cell growth inhibitors, pilot screen, 24 h, human (AID 572;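 active = viability at or below 10% of carrier control in both of two separate runs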;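 note: compound exposure lasted between 18 and 24 h rather than exactly 24 h; 100% = carrier-treated control wells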). The note with it: SK-BR-3 viability, CellTiter-Glo luminescence, at 10 µM, stronger effect = lower value.
Experiment [12] can be described thus: HUVEC growth inhibition – cell-based, human, primary screen (AID 575;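 active = viability at or below 30% in both replicate assays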;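 note: 100% = median of untreated cell wells with 0.1% DMSO on each plate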). The note with it: HUVEC proliferation, CellTiter-Glo luminescence, 72 h; at 10 µM; stronger effect = lower value.
Experiment [13] in a line: growth inhibitors of H69AR lung tumor, primary screen, human, duplicate replicates (AID 580;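 active = viability at or under a set limit in both replicates, limit being median viability minus 3 SD, cut at about 48% in these data, passing the limit was not always enough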;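 note: 100% = mean luminescence of untreated wells and 0% = no signal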). To be noted: H69AR lung tumor cells viability, ATP luminescence, 72 h; at 10 µM; stronger effect = lower value.
The nature of experiment [14]: reversal of MRP1-mediated doxorubicin resistance, pilot screen, H69AR cells, doxorubicin co-treatment (AID 601;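 active = viability loss from added drug above about 55%, and viability with drug at most 40%, in both replicates, limit read from the data, passing the limit was not always enough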). To be noted: CellTiter-Glo, 72 h, at 10 µM; for differential viability (reversal): stronger effect = higher value.
The nature of experiment [15]: 384-well plate pilot, post-Golgi transport modulator project, inhibition of yeast transport mutant growth (AID 636; in the data active = inhibition above about 31%). To be noted: absorbance 615 nm, about 18 h, stronger effect = higher value.
Experiment [16] is described as follows: growth suppression of yeast trafficking mutant, preliminary HTS, modulators of trafficking downstream of Golgi apparatus project, 1536-format plate, OD 615 nm (AID 637; in the data active = inhibition above about 30%). To be noted: yeast transport mutant growth, absorbance 615 nm, 18 h; stronger effect = higher value.
Setting [17] is: H69AR cells + 2 uM doxorubicin, measured here: viability with 2 uM doxorubicin, stronger effect = lower value.
The mark [18] stands for this setting: H69AR cells, compound alone cytotoxicity.

Chain of Receptor tyrosine-protein kinase erbB-2 (Homo sapiens) (P04626 whole entry, looked up): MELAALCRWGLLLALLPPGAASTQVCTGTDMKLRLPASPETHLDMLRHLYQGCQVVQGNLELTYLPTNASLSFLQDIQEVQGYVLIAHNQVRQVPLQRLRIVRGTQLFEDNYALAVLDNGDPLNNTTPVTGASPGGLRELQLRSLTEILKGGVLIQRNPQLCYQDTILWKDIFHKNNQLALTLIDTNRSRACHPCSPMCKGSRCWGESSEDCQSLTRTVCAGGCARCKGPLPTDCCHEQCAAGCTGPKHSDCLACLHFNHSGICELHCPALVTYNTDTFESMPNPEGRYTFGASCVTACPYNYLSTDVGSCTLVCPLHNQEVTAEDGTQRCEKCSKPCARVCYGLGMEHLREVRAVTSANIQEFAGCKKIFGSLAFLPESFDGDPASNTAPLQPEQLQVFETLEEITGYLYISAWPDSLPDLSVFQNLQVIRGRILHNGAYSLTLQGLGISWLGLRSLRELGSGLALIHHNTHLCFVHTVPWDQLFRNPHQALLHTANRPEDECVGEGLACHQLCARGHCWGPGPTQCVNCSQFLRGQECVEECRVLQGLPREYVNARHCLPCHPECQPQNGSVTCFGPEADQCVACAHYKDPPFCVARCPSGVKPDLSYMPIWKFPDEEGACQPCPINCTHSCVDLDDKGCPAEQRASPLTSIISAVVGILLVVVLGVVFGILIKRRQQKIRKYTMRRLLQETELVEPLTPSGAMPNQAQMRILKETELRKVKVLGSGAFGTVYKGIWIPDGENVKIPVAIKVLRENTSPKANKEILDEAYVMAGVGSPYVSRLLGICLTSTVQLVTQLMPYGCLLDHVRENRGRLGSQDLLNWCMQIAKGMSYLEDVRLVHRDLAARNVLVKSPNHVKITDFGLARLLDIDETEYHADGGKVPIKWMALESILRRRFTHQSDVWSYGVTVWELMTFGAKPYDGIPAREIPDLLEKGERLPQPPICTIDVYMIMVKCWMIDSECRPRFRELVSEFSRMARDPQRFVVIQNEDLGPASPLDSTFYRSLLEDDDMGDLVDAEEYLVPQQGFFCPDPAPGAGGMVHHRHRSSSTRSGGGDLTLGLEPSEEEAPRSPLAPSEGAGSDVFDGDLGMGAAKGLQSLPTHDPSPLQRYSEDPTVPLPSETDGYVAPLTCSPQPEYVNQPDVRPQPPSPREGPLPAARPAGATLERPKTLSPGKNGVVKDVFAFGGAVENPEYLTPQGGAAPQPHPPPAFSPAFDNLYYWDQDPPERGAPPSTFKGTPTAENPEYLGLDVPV

Usually viability stands for a read-out of living cells in per cent, often relative to untreated cells. The inhibition is the drop in the measured response relative to a control, in per cent. With `Cc1ccc2c(c1)C1CN(C)CCC1N2C(=O)Cn1nnc(-c2ccccc2F)n1` (stereo not given), the growth inhibition is 6.06% (inactive) in experiment [1] and -9.18% (inactive) in experiment [2]. For the same molecule, the viability increase in [3] is -5.58% (inactive). Besides, the figures for the viability in [4] and in experiment [5] were 85.2% (inactive) and 83.8% (inactive), respectively. Also, the inhibition in experiment [6] was 0.18% (inactive). In addition, in experiment [7], the RAM network inhibition is 3.31% (inactive).
With `CC12CCC(=O)C=C1CCC1C2CCC2(C)C(O)CCC12` (stereo not given), the growth inhibition in [1] was 5.38% (inactive); in experiment [2], 6.93% (inactive). In addition, in experiment [3], the viability increase is -3.17% (inactive). Moreover, the figures for the viability in experiment [4] and in [5] were 89.5% (inactive) and 94% (inactive), respectively. Further, the inhibition in experiment [6] was 0.475% (inactive). Moreover, the RAM network inhibition in [7] is 1.32% (inactive).
`Cc1ccc(CC2C(=O)N(C)C(=O)N(C)C2=O)s1`: the inhibition was 0% (inactive) in experiment [8], -3.77% (inactive) in [15], -1.67% (inactive) in experiment [16] and -0.01% (inactive) in [6]. Further, the viability in [9] was 106%; in experiment [11] it was 106% (inactive); in experiment [12] it was 82.8% (inactive); in experiment [13] it was 95.4% (inactive); in [14] (setting [17]), 88.3%; in experiment [14] (setting [18]), 95.4%. The viability in experiment [4] was 100% (inactive); in experiment [5] it was 99.6% (inactive). In experiment [10], the Her2 level is 119% (inactive). Further, the differential viability (reversal) in experiment [14] (H69AR cells + 2 uM doxorubicin) was 7.06% (inactive). Also, the growth inhibition was -2.9% (inactive) in [1] and 3.58% (inactive) in [2]. In addition, in [3], the viability increase was 0.21% (inactive). In addition, in experiment [7], the RAM network inhibition is 4.4% (inactive).
Turning to `CCc1ccc(OCCCN=C(C)c2c(O)n(C)c(=O)n(C)c2=O)cc1`, the inhibition in experiment [8] was 0% (inactive); in [15] it was -1.95% (inactive); in experiment [16], 1.83% (inactive); in experiment [6] it was 0.12% (inactive). In addition, the viability in experiment [9] is 92%; in experiment [11], 92% (inactive); in [12], 77.7% (inactive); in [13] it was 85.1% (inactive); in [14] (setting [17]), 83.8%; in experiment [14] (setting [18]), 85.1%. The viability in experiment [4] is 77.3% (inactive); in experiment [5], 80.8% (inactive). In addition, in [10], the Her2 level was 85.5% (inactive). Further, in experiment [14] (H69AR cells + 2 uM doxorubicin), the differential viability (reversal) is 1.31% (inactive). In addition, the growth inhibition in [1] is -6.49% (inactive); in experiment [2] it was -4.79% (inactive). Also, the viability increase in experiment [3] is 0.23% (inactive). In experiment [7], the RAM network inhibition is -0.72% (inactive).

Source of the values: PubChem BioAssay.
